Laboratory results taken from the supplement of paper PMC3545927.
The other results are listed elsewhere or left out. No count for the full screen is at hand.

Biological target: furin, P09958
Assay: furin cleavage Z-score vs untreated control; higher = more cleavage, active = 3.5 or more, inactive = 1 or less, 8 variable residues between constant flanks
How it was run: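 To give the cleavage Z-score, log read counts were set against furin-free reactions, lowess-adjusted and scaled by median absolute deviation. These counts came from PCR adapter-tagged, sequenced DNA released when purified furin cut 8-mer peptides fused to a cDNA oligonucleotide and held on magnetic beads by their N-terminus. Digests were 0.01 ml, 1:10 enzyme:substrate, in 50 mM HEPES pH 7.5 with CaCl2 and NaCl, for 7.5, 15 or 30 min.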

Sequence of furin, P09958 (P09958 whole entry): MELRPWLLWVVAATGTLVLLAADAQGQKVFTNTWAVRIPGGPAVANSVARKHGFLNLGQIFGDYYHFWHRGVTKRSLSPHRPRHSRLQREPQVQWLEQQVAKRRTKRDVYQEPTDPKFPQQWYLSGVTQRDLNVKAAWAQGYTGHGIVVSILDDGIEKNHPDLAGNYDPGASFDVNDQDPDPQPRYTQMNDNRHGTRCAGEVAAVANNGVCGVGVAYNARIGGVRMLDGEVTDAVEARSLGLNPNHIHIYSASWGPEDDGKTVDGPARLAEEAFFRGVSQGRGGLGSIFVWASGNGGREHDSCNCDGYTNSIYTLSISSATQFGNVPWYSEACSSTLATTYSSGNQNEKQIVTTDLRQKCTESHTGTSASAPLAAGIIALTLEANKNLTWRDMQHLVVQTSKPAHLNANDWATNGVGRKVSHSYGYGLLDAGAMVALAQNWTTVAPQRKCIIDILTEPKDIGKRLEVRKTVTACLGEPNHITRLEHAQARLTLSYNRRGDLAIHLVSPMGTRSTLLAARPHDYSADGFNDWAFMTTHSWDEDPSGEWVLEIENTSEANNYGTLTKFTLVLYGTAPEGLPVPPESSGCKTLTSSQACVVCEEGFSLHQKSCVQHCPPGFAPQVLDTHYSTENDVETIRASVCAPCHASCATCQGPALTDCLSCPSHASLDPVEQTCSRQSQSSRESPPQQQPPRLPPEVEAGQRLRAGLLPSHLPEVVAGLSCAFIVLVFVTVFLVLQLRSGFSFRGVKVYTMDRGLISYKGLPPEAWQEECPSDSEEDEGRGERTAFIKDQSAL

| Sequence | furin cleavage Z-score (7.5 min) | furin cleavage Z-score (15 min) | furin cleavage Z-score (30 min) |
| --- | --- | --- | --- |
| CAQCTTPCSGAGNASASA [HC1962] | -0.946 (inactive) | 0.921 (inactive) | -0.234 (inactive) |
| CAYCTTPCSGAGNASASA [HC1949] | -0.657 (inactive) | -1.14 (inactive) | -0.156 (inactive) |
| CASEECSQHLAGNASASA [HC1677] | 1.1 | 1.14 | 0.289 (inactive) |
| CAVRSRHLRAAGNASASA [FS-632] | 9.71 (active) | 9.82 (active) | 8.62 (active) |
| CACSFTTLPAAGNASASA [HC499] | -0.00686 (inactive) | 0.0583 (inactive) | 0.931 (inactive) |
| CAPSFRDRRAAGNASASA [FS-1244] | 9.04 (active) | 11.1 (active) | 9 (active) |
| CALPSRQKKAAGNASASA [FS-1365] | 0.168 (inactive) | 0.828 (inactive) | 1.92 |
| CAGPLWILQAAGNASASA [HC609] | 1.21 | -0.216 (inactive) | 0.172 (inactive) |
| CAVPSRQSRAAGNASASA [FS-207] | 7.32 (active) | 8.36 (active) | 8.3 (active) |
| CAVRSRMRRAAGNASASA [FS-1500] | 11 (active) | 10.2 (active) | 8.12 (active) |
| CAMEEISQHLAGNASASA [HC5] | 1.45 | 0.702 (inactive) | -0.262 (inactive) |
| CAHLHAPTGSAGNASASA [HC774] | -0.0824 (inactive) | 0.739 (inactive) | 0.623 (inactive) |
| CAPQDVKFPGAGNASASA [HC170] | 0.0199 (inactive) | -1.23 (inactive) | 0.673 (inactive) |
| CAVEGEVQIVAGNASASA [HC688] | -0.863 (inactive) | -0.579 (inactive) | -0.88 (inactive) |
| CARSLRSWLIAGNASASA [FS-1974] | 0.545 (inactive) | 0.463 (inactive) | 0.528 (inactive) |
| CAERLRQKRIAGNASASA [FS-1194] | 4.13 (active) | 5.45 (active) | 4.4 (active) |

| Sequence | furin cleavage Z-score (7.5 min) | furin cleavage Z-score (15 min) | furin cleavage Z-score (30 min) |
| --- | --- | --- | --- |
| CASITRMKRIAGNASASA [FS-719] | 6.03 (active) | 8.1 (active) | 7.63 (active) |
| CALHRRQKRIAGNASASA [FS-821] | 9.03 (active) | 10.1 (active) | 10.5 (active) |
| CASIARQKRIAGNASASA [FS-562] | 4.19 (active) | 2.74 | 5.27 (active) |
| CAMSTRKARIAGNASASA [FS-277] | 1.25 | 1.83 | -0.362 (inactive) |
| CAHQWISSECAGNASASA [HC1141] | -0.592 (inactive) | -1.1 (inactive) | 0.453 (inactive) |
| CAKWEYVVLLAGNASASA [HC518] | 0.0863 (inactive) | -1.74 (inactive) | -0.726 (inactive) |
| CAANRRMKRIAGNASASA [FS-750] | 7.06 (active) | 9.01 (active) | 7.77 (active) |
| CAVPRRSKRIAGNASASA [FS-513] | 6.01 (active) | 7.79 (active) | 6.97 (active) |
| CADDERSKRIAGNASASA [FS-221] | 0.272 (inactive) | 0.273 (inactive) | -0.987 (inactive) |
| CAFPMRSKKIAGNASASA [FS-771] | -1.66 (inactive) | 0.142 (inactive) | -0.16 (inactive) |
| CALVVRGPPGAGNASASA [FS-1846] | -0.565 (inactive) | -0.565 (inactive) | -0.843 (inactive) |
| CASHHRHRRGAGNASASA [FS-1410] | 9.65 (active) | 10.8 (active) | 9.31 (active) |
| CALRAWRHRAAGNASASA [HC1619] | 2.05 | 0.378 (inactive) | 0.854 (inactive) |
| CASLERLRRGAGNASASA [FS-296] | 0.592 (inactive) | 0.0398 (inactive) | 0.764 (inactive) |
| CAHHHRHRRAAGNASASA [FS-1006] | 9.03 (active) | 6.62 (active) | 5.92 (active) |
| CAHHHRHHRAAGNASASA [FS-1336] | 2.38 | 2.68 | 3.58 (active) |
